Laboratory results as given in PubChem BioAssay (NCI).
Several values for one entry are separate records, joined by “and”; a condition that tells them apart may be missing. Equal entries are not always repeated. The panel holds about 83,000 compounds, 20% with a hit somewhere; the sample as a whole holds those more often.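 Each cell line was grown in a 96-well plate and treated with one concentration of compound for 48 hours. Values below 10 were considered active.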 Activity calls are given as the source filed them. Where a SMILES comes first, the peptide text is derived from it. The star is where a group is joined. Trt = c1ccc(C(c2ccccc2)(c2ccccc2)*)cc1; Cbz = O=C(OCc1ccccc1)*

system: NCI-H522 lung; experiment: NCI-60 one-dose screen, 48 h (100 = growth as untreated, 0 = no growth, -100 = all killed); conditions: 10 µM unless noted

Row | SMILES | growth
1 | S=C(N/N=C/c1ccccn1)Nc1ccccn1 | -39.9% (active)
2 | O=C(/C=C\c1ccccc1)N1c2ccccc2CC1c1c[nH]c2ccccc12 (stereo not drawn) | 30.2% (inactive)
3 | Cc1cc(N)c2ccccc2[n+]1CCCCCCCCCC[n+]1c(C)cc(N)c2ccccc21 | -8.65% (active) and -8.09% (active)
4 | N[C@H](C(=O)O)[C@@H]1CC(Cl)=NO1 | 25.4% [20 µM] (inactive)
5 | Cc1c2ccccc2c(C)c2c1ccc1ccccc12 | 79.5% (inactive)
6 | CCC(c1cccc(O)c1)C(CC)c1cccc(O)c1 (stereo not drawn) | 56.3% (inactive)
7 | Oc1c(Cl)c2ccccc2c2ccccc12 | 44.3% (inactive)

system: A549/ATCC NSCLC; experiment: as above; conditions: 10 µM unless noted

Row | SMILES | growth
8 | O=C(/C=C/c1cccc(Cl)c1)c1ccccc1 | 83.6% (inactive) and 86.7% (inactive)
9 | O=C(Nc1cccc(Br)c1)Oc1ccc(Cl)c2cccnc12 | 23.6% [100 µM] (inactive)
10 | CN(C)c1ccc(/C=N/N=C(\C#N)[S][Sn]([Cl])([c]2ccccc2)[c]2ccccc2)cc1 | 78.3% (inactive)
11 | O=C1N[C@H]2[C@H](CS[C@H]2CCCCC(=O)N(CCP(c2ccccc2)c2ccccc2)CCP(c2ccccc2)c2ccccc2)N1 | 76.6% (inactive)
12 | NC(=S)N/N=C\c1nccc2c(C(F)(F)C(F)(F)C(F)(F)F)cccc12 | -20.8% (active)
13 | O=C1c2ccccc2C(=O)c2sc(Nc3cccc(Cl)c3)nc21 | 30.7% (inactive)
14 | O[C@H]1[C@H]2c3cc4c(cc3CN3CCC(=C[C@@H]1O)[C@H]23)OCO4 | 19.1% (inactive)
15 | CCCCCCCCCCCCCCCCOP(=O)([O-])OCC[N+](C)(C)C | 31.8% (inactive)
16 | Nc1ncnc2c1ncn2C1OC(CO)C(O)C1O (stereo not drawn) | 106% (inactive) and 97.7% (inactive)
17 | CCOc1ccc(-c2nc3ccc(-c4nc5ccc(N6CCN(C)CC6)cc5[nH]4)cc3[nH]2)cc1 | -80.7% (active)
18 | O=C(/C=C\c1cc(Br)ccc1O)/C=C/c1cc(Br)ccc1O | -8.66% (active)
19 | CCC(=O)Sc1ccccc1C(=O)Nc1ccc(Cl)cc1 | 76.5% (inactive)
20 | Oc1c(Br)c(Br)c(O)c(Br)c1Br | 118% (inactive)
21 | COc1ccccc1OC(=O)Oc1ccccc1OC | 90.1% (inactive) and 109% (inactive)
22 | O=C1c2cccnc2-c2nccc3c2c1nc1cc(Br)ccc13 | -65.9% (active) and -81% (active)
23 | Nc1ccc(SSc2ccc(N)cc2)cc1 | 77.7% (inactive)
24 | Cc1ccc2nc(C[n+]3ccc4ccccc4c3)ccc2c1 | 51.7% (inactive)

Row | SMILES | growth
25 | CN(C)CCOc1ccc2c(c1)C(=O)/C(=C\c1ncc([N+](=O)[O-])n1C)C2 | -29.6% (active)
26 | N#CSCc1c(Cl)cccc1Cl | 97.6% (inactive)
27 | C[N+](C)=c1ccc2nc3c(cc(NCCCNc4cc5oc6cc(=[N+](C)C)ccc-6nc5c5ccccc45)c4ccccc43)oc-2c1 | 20.5% (inactive)
28 | COC(=O)C(CSC(c1ccccc1)(c1ccccc1)c1ccccc1)NC(=O)C(CC(N)=O)NC(=O)OCc1ccccc1 (stereo not drawn) (Cbz-Asn-Cys(Trt)-OMe; configuration not given here) | 41.4% (inactive)
29 | S=C(N/N=C/c1ccccn1)Nc1ccccn1 | 20.7% (inactive)
30 | O=C(/C=C\c1ccccc1)N1c2ccccc2CC1c1c[nH]c2ccccc12 (stereo not drawn) | 64.5% (inactive)
31 | CC(=Nc1ccc(N(C)C)cc1)c1ccccc1 | 45.2% (inactive)
32 | Cc1cc(N)c2ccccc2[n+]1CCCCCCCCCC[n+]1c(C)cc(N)c2ccccc21 | 29.9% (inactive) and -17% (active)
33 | N[C@H](C(=O)O)[C@@H]1CC(Cl)=NO1 | 19.1% [20 µM] (inactive)
34 | Cc1c2ccccc2c(C)c2c1ccc1ccccc12 | 78.4% (inactive)
35 | O=C(O)c1ccc2c3c(ncnc13)-c1ccccc1C2=O | -6.25% (active)
36 | CCC(c1cccc(O)c1)C(CC)c1cccc(O)c1 (stereo not drawn) | 67.8% (inactive)
37 | Cc1ccnc2c1ccc1c(C)ccnc12 | 8.87% (active)
38 | N#CSCC(=O)c1ccc(Cl)cc1 | 87.1% (inactive)
39 | NC(N)=N/N=C/c1ccc([N+](=O)[O-])o1 | 80.2% (inactive)
40 | Oc1c(Cl)c2ccccc2c2ccccc12 | 103% (inactive)

system: 786-0 renal; experiment: as above; conditions: 10 µM unless noted

Row | SMILES | growth
41 | O=C(/C=C/c1cccc(Cl)c1)c1ccccc1 | 88.3% (inactive) and 77.5% (inactive)
42 | O=C(Nc1cccc(Br)c1)Oc1ccc(Cl)c2cccnc12 | 89.3% [100 µM] (inactive)
43 | CN(C)c1ccc(/C=N/N=C(\C#N)[S][Sn]([Cl])([c]2ccccc2)[c]2ccccc2)cc1 | 10.8% (inactive)
44 | O=C1N[C@H]2[C@H](CS[C@H]2CCCCC(=O)N(CCP(c2ccccc2)c2ccccc2)CCP(c2ccccc2)c2ccccc2)N1 | 82.8% (inactive)
45 | NC(=S)N/N=C\c1nccc2c(C(F)(F)C(F)(F)C(F)(F)F)cccc12 | -48.3% (active)
46 | O=C1c2ccccc2C(=O)c2sc(Nc3cccc(Cl)c3)nc21 | 8.79% (active)
47 | O[C@H]1[C@H]2c3cc4c(cc3CN3CCC(=C[C@@H]1O)[C@H]23)OCO4 | 31.9% (inactive)
48 | CCCCCCCCCCCCCCCCOP(=O)([O-])OCC[N+](C)(C)C | 48.6% (inactive)
49 | Nc1ncnc2c1ncn2C1OC(CO)C(O)C1O (stereo not drawn) | 104% (inactive) and 73.7% (inactive) and 100% (inactive)
50 | CCOc1ccc(-c2nc3ccc(-c4nc5ccc(N6CCN(C)CC6)cc5[nH]4)cc3[nH]2)cc1 | -90.6% (active)
51 | O=C(/C=C\c1cc(Br)ccc1O)/C=C/c1cc(Br)ccc1O | -68% (active)
52 | CCC(=O)Sc1ccccc1C(=O)Nc1ccc(Cl)cc1 | 57% (inactive)
53 | Oc1c(Br)c(Br)c(O)c(Br)c1Br | 111% (inactive)
54 | COc1ccccc1OC(=O)Oc1ccccc1OC | 103% (inactive) and 96.6% (inactive)
55 | O=C1c2cccnc2-c2nccc3c2c1nc1cc(Br)ccc13 | -86.6% (active) and -85.6% (active)
56 | Nc1ccc(SSc2ccc(N)cc2)cc1 | 100% (inactive)
57 | Cc1ccc2nc(C[n+]3ccc4ccccc4c3)ccc2c1 | 92.2% (inactive)

Row | SMILES | growth
58 | CN(C)CCOc1ccc2c(c1)C(=O)/C(=C\c1ncc([N+](=O)[O-])n1C)C2 | -26.4% (active)
59 | N#CSCc1c(Cl)cccc1Cl | 71.5% (inactive)
60 | C[N+](C)=c1ccc2nc3c(cc(NCCCNc4cc5oc6cc(=[N+](C)C)ccc-6nc5c5ccccc45)c4ccccc43)oc-2c1 | -68.5% (active)
61 | COC(=O)C(CSC(c1ccccc1)(c1ccccc1)c1ccccc1)NC(=O)C(CC(N)=O)NC(=O)OCc1ccccc1 (stereo not drawn) (Cbz-Asn-Cys(Trt)-OMe; configuration not given here) | 30.7% (inactive)
62 | S=C(N/N=C/c1ccccn1)Nc1ccccn1 | 2.42% (active)
63 | O=C(/C=C\c1ccccc1)N1c2ccccc2CC1c1c[nH]c2ccccc12 (stereo not drawn) | 77.7% (inactive)
64 | CC(=Nc1ccc(N(C)C)cc1)c1ccccc1 | 74.5% (inactive)
65 | Cc1cc(N)c2ccccc2[n+]1CCCCCCCCCC[n+]1c(C)cc(N)c2ccccc21 | 18.7% (inactive) and 20.8% (inactive)
66 | N[C@H](C(=O)O)[C@@H]1CC(Cl)=NO1 | 24.2% [20 µM] (inactive)
67 | Cc1c2ccccc2c(C)c2c1ccc1ccccc12 | 91.5% (inactive)
68 | O=C(O)c1ccc2c3c(ncnc13)-c1ccccc1C2=O | 84.5% (inactive)
69 | CCC(c1cccc(O)c1)C(CC)c1cccc(O)c1 (stereo not drawn) | 74.8% (inactive)
70 | Cc1ccnc2c1ccc1c(C)ccnc12 | 6.29% (active)
71 | N#CSCC(=O)c1ccc(Cl)cc1 | 22.3% (inactive)
72 | NC(N)=N/N=C/c1ccc([N+](=O)[O-])o1 | 98% (inactive)
73 | Oc1c(Cl)c2ccccc2c2ccccc12 | 109% (inactive)
